Rows were chosen to be rich in hits. Some 19% of all compounds tested hit in one or more screens of this group.
LASV entry inh – blocks Lassa virus binding to or entry into cells | Lassa virus pseudotype entry inhibition, cell reporter | actives 1.2% (n = 300,000) | AID 540256 | Potency, µM (doses to about 37.9 µM), for the others: top-dose activity change, negative = inhibition, actives largely listed as inhibitors; calls by dose curve; tested in HEK293 cells; note: potency is the fitted concentration of half-maximal effect; % is set by controls: 0 for no effect and ±100 for the full control effect; nearly all actives have a fitted effect of over 50% in size
Marburg entry inh – inhibitors of Marburg virus binding or cell entry. Potency, µM (doses to about 37.8 µM), inactives show at the top dose activity change, negative = inhibition, usual class: inhibitors. AID 540276. actives 1.8% (n = 300,000). Marburg virus pseudotyped entry inhibition, cell reporter; calls by dose curve; tested in HEK293 cells; note: potency is the fitted concentration of half-maximal effect; % is set by controls: 0 for no effect and ±100 for the full control effect
Pf growth 48h – inhibits P. falciparum growth in the first generation, 48 h; P. falciparum luciferase growth in erythrocytes, 48 h; Potency, µM (doses to about 28.7 µM), inactives show at the highest dose activity change, negative = inhibition, hits mostly inhibitors; actives 5.9% (n = 310,000); AID 504832; note: potency is the fitted concentration of half-maximal effect; % is set by controls: 0 for no effect and ±100 for the full control effect
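In quantitative HTS format, infected erythrocytes bearing luciferase-reporter parasites were treated for a single generation at 37 C. Luminescence after adding detection reagent served as the growth measure.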
Shiga toxin inh – inhibitors of Shiga toxin in Vero cells; AID 2315; actives 9.2% (n = 290,000); inhibition, % at 38.7 µM; Vero cells, Shiga toxin protein synthesis inhibition reporter; in the data active = inhibition mostly above about 28%, no sharp cut-off; inactive = mostly below about 43%; note: 0% is about no effect
Cycloheximide cs – counter-screen for Shiga toxin inhibitors: cycloheximide protein synthesis inhibition; actives 12% (n = 300,000); max response, %; cell reporter, cycloheximide protein synthesis inhibition counterscreen; AID 2314; in the data active = max response mostly above about 13%, no sharp cut-off; inactive = mostly below about 14%; note: read at 38.3 µM for the half of the compounds with a filed dose; 0% is about no effect
Pf growth 96h – inhibits malaria parasite growth, 96 h | P. falciparum luciferase reporter growth, 96 h | Potency, µM (highest dose often 28.7 µM), for inactives: at the highest dose activity change, negative = inhibition, actives largely listed as inhibitors | actives 6.9% (n = 320,000); note: potency is the fitted concentration of half-maximal effect; % is set by controls: 0 for no effect and ±100 for the full control effect
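Delayed-death screen, second-generation endpoint: infected erythrocytes, 2% hematocrit, 0.05% parasitemia final; 96 hours at 37 C, 5% CO2; luciferase detection reagent; luminescence decrease equals reduced growth.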
The depositor's hits bear a star; ? = inconclusive; / = no result given; [ ] = remark or other dose. Unless noted, calls come from the whole dose curve; as a rule, active = well fitted inhibition curve with a large enough effect; inconclusive = small, poorly fitted or top-dose-only effect, or another doubt; inactive = no such curve, though single readings can be large or run the other way.

SMILES	LASV entry inh	Marburg entry inh	Pf growth 48h	Shiga toxin inh	Cycloheximide cs	Pf growth 96h
CC12CCC(=O)N1C(C(=O)Nc1nc(-c3cc(F)ccc3F)cs1)CS2 (stereo not drawn)	?	-18%[46.1 µM]	?	/	/	-27%
COc1cccc(N2CCN(c3c4c(nc5ncnn35)CCC4)CC2)c1	-17%	-42%	?	-9	-2	13µM*
CCc1ccc(N=C2NC(=O)/C(=C/c3cc(OC)c(O)c(OC)c3)S2)cc1	/	/	?	-1	-1	-30%
COc1ccc(N2CCN(c3ncnc4c3nnn4Cc3ccccc3Cl)CC2)cc1	3%	26%	3%	14	4	5.2µM*
c1ccc(-c2n[nH]c3ccccc23)cc1	?	1%	28%	-39	15	?
CCc1ccc(-c2csc3nc[nH]c(=O)c23)cc1	?	?	24%	15	22*	?
O=C(COc1ccccc1F)c1ccc(O)cc1O	18%	10%	36%	-4	11	-8%
C#CCOCCOCCOCCNc1nc(N2CCN(C(=O)[C@H]([C@@H](C)CC)n3cc([C@@H](N)Cc4ccc(O)cc4)nn3)CC2)nc(N2CCN(C(=O)[C@H](CCCCN)n3cc([C@@H](N)C(C)CC)nn3)CC2)n1 (stereo partly drawn)	/	/	47%	-7	-3	33%
COc1ccc(C(=O)OCC[N+]2(C)CCOCC2)cc1	14%[46.1 µM]	11%[46.1 µM]	4%	10	2	?
CC(C)Oc1ccc(-c2nc(NCC3CCCO3)c3ccccc3n2)cc1 (stereo not drawn)	?	?	?	47*	20*	?
Oc1nc(Nc2ccccc2)sc1/C=C1\C=Nc2ccccc21	/	/	17%	64*	49*	51%
Cc1cccc(C)c1N1CCN(c2cc(Cl)nc(N)n2)CC1	-7%	9%	-13%[0.00184 µM]	-1	-1	0%
CCOC(=O)N1CCN(C(=O)CN(Cc2ccc(Cl)cc2)S(=O)(=O)c2ccc(C)cc2)CC1	8.2µM*	-23%	/	-17	27	1.9µM*
Cc1cc(-c2onc3ccc(Cl)cc23)ccc1O	9%	3%[46.1 µM]	-11%	50*	27*	15%
CC(C(=O)Nc1nccs1)c1ccc([N+](=O)[O-])cc1 (stereo not drawn)	/	/	?	-10	-2	62%
COc1cc(CN2CCN(c3cccc(C)c3C)CC2)cc(Br)c1O	?	?	4.1µM*	14	-3	/
COc1ccc(/C=C2/C(=O)N(c3nc4ccccc4s3)N=C2CSc2ccc(Cl)cc2)cc1	-1%	?	16%	14	14*	4%
CC(=O)c1ccc(NC(=O)CSc2ccc3nnc(-c4ccccn4)n3n2)cc1	/	/	?	-8	-2	?
CCC(=O)N(Cc1ccco1)c1nc(C(=O)Nc2ccc(Cl)cc2)c(C)s1	/	/	-4%	54*	33*	28%
COc1ccc(C2NC(=O)C(C#N)=C(S)N2c2ccc(C)cc2)cc1OC (stereo not drawn)	/	/	15%	2	13	-22%
CCc1noc(C)c1C(=O)Nc1ncc(C)s1	0%	13%	54%	41*	19*	-2%
CCc1nc(SCC(=O)Nc2ccccc2C)n[nH]1	/	/	13%	-8	-2	-17%
CCN1C(=O)[C@H]2[C@@H](c3ccc(-c4cccc(Cl)c4)c(OC)c3)N[C@@](CC(C)C)(C(=O)OC)[C@H]2C1=O	/	/	0.33µM*	/	/	0.23µM*
CC(=O)Nc1ccc(-c2csc(NCc3ccccc3)n2)cc1	13%	-10%[46.1 µM]	6%	62*	25*	-19%
COC(c1ccccc1)c1nnc(CCC(=O)NCCCc2ccccc2)o1 (stereo not drawn)	-2%	?	0%	23	17*	?
SMILES	LASV entry inh	Marburg entry inh	Pf growth 48h	Shiga toxin inh	Cycloheximide cs	Pf growth 96h
CCN1CCN(c2ccc(NC(=O)c3ccco3)cc2Cl)CC1	25%[46.1 µM]	1%[46.1 µM]	32%	59*	27*	41%
O=C(COC(=O)C1CCN(c2ccc(C(F)(F)F)cn2)CC1)c1ccccc1Cl	15%	?	?	/	/	23%
COc1ccc(-c2nc3ccccc3c(=O)n2CCOc2ccccc2C)cc1	5%	19%	?	-2	-2	-82%
O=C(O)CCN1C(=O)/C(=C/c2ccc(-c3nc4ccccc4s3)o2)SC1=S	17%	?	11%	17	12	85%
CCOc1ccc(C(=O)NC(=S)NCCCN2CCOCC2)cc1	/	/	4%	-4	-2	?
CC[C@@H](C)C(NC(=O)OC(C)(C)C)c1cn([C@@H](Cc2ccc(O)cc2)C(=O)N2CCN(C(=O)OC(C)(C)C)CC2)nn1 (stereo partly drawn)	/	/	11%	15	-2	8.3µM*
Cc1oc(-c2ccccc2Cl)nc1CSc1nc2c(c(=O)[nH]1)CCCC2	/	/	?	-4	3	14%
Clc1ccc(/C=N/N2CCN(Cc3ccccc3)CC2)cc1	/	/	34%	29	17*	20%
N#Cc1cc(C(=O)c2cc(Cl)ccc2O)cn(-c2ccccc2)c1=O	-4%	-17%	9.3µM*	-9	-4	1.9µM*
Cc1oc(C(=O)O)cc1COc1ccc2c3c(c(=O)oc2c1)CCC3	-5%	13%	43%	-18	1	/
COCCCn1c2nc3ccccc3nc2c2c(=O)n(-c3ccccc3OC)c(C)nc21	/	/	-9%	-3	-2	-5%
COc1ccc(CN2CC(=O)N(c3cc(Cl)ccc3C)C2=S)cc1OC	?	?	7.4µM*	-12	-3	0%
O=C(Nc1ccc(C(F)(F)F)cc1)c1ccc(NC(=O)C2CCCO2)cc1 (stereo not drawn)	?	?	-18%	4	-4	?
CCN=c1sc(C(=O)NCCc2ccccc2)cc(=O)n1CC	?	?	?	97*	47*	12%
Cn1c(NCc2c(O)ccc3ccccc23)nc2ccccc21	11%	21µM*	/	33	7	62%
CN(CC(=O)Nc1cccc(F)c1)C(=O)CCNC(=O)c1ccc(Br)cc1	12%[46.1 µM]	?	12%	36	22*	-8%
O=C(COc1ccc(NC(=O)c2cccs2)cc1)c1ccc(F)cc1	-10%	-12%	?	4	-1	4%
Cc1ccn2c(=O)cc(COc3ccc(NC(=O)C(C)(C)C)cc3)nc2c1	19%[46.1 µM]	/	/	/	/	/
CCOC(=O)C1(c2ccccc2)CCN(CCC(C#N)(c2ccccc2)c2ccccc2)CC1	/	/	1.9µM*	/	/	1.9µM*
O=C(NNC(=S)NC(=O)C12CC3CC(CC(C3)C1)C2)c1ccncc1	?	-54%	3.3µM*	-6	1	3.3µM*
Cc1ccnc(SCC(=O)Nc2c(C)n(C)n(-c3ccccc3)c2=O)n1	?	30%	/	-10	-7	-10%
CC(C)C[C@H]1CN=C(Nc2ccccc2)N1CCCCc1ccccc1	/	/	?	-3	2	?
COC(=O)c1cc(Br)c(=O)n(Cc2ccc3c(c2)OCO3)c1	-1%	4%	?	-14	12	9.3µM*
